Changes are numbered by the printed parent chain. The full ranking holds about 5,800 sequences; the median of “enrichment r” is about 0.54, and the highest 2% start at about 16. The entries come from a sample that favours the highest values as a whole.
B1: chr22:41636480:41636706:+|CDS|ENSG00000196419|unk|FALSE|unique (ssRNA)
RNA: GGGAGUUCUACAGUCCGACGAUCAUGGGCCACGGAUCUGACUACUCACUCAGUGAAGUGCUGUGGGUCUGUGCCAACCUCUUUAGUGAUGUCCAAUUCAAGAUGAGUCAUAAGAGGAUCAUGCUGUUCACCAAUGAAGACAACCAACAGAGGAUUGAGCAUCA
B2: chr1:223774945:223775046:+|3pUTR|ENSG00000162909|msi1|total|mutant (ssRNA)
RNA: GGGAGUUCUACAGUCCGACGAUCAAAUACACUUUGUAUCUGGACCUCAAAAUUAUGGGAACAUUUACUUAAACGGAUGAUCACCGCUGAAAAUAAUGAUACUGUCAAUUUGAGACCGCAGAAGUUUCACACAUCAAAGUAAAACAACAGAGGAUUGAGCAUCA
B3: chr2:108783740:108783841:+|CDS_3pUTR|ENSG00000153201|msi1_unk|FALSE|overlapping (ssRNA)
RNA: GGGAGUUCUACAGUCCGACGAUCCAAUAAUUCUCAAUUUGUUAUAACACUGAAGAAAGCAGAACAUUUGGACUUUAAGCAUGUAGUAUUUGGGUUUGUUAAGGAUGGCAUGGAUACUGUGAAAAAGAUUGAAUCAUUUGGUUCCAACAGAGGAUUGAGCAUCA
B4: chr16:61647241:61654101:-|three_prime_utr|ENSG00000150394|control|control|control (ssRNA)
RNA: GGGAGUUCUACAGUCCGACGAUCAAAGAAACUUGACAGUGGAUUAUAAAUAAAUCACUGGAACUGAGCAUUCUGUAAUAUUCUAGGGUCACUCCCCUUAGAUACAACCAAUGUGGCUAUUUGUUUUAGAGGCAAGUUUAGCACCAACAGAGGAUUGAGCAUCA
B5: chr1:62864655:62864756:+|3pUTR|ENSG00000125703|unk|FALSE|unique (ssRNA)
RNA: GGGAGUUCUACAGUCCGACGAUCUUUGUUAACUGUGAUAUGCAUACACUUAUAUAAGCAGAAUUAUGAGUUAAAGUAAUACUUAGCAAUAUGAUUUUAUAAUGGCUCCUCAUUAUGCUUGCUGUUGAACCUUUUAUGAGGAGUCAACAGAGGAUUGAGCAUCA
B6: chr8:74853834:74853946:+|3pUTR|ENSG00000137558|unk|total|mutant (ssRNA)
RNA: GGGAGUUCUACAGUCCGACGAUCAAGUGCUUUUUUUUUUCUGAAUUAAUCCGGUAUUGGUAAAAUAUAUUUUUAAAUUCCGUCCGCUUUAUAAACACAAUCCGAAUUACAAUUAAUUAACAGAGGUAUAAUUGUCUCACUUUCCAACAGAGGAUUGAGCAUCA
B7: ENSG00000070961:be:win_6051|3pUTR|ENSG00000070961|bound_else_gene|NA|bound_elsewhere_windowed (ssRNA)
RNA: GGGAGUUCUACAGUCCGACGAUCCAGAAAUUUCCAGAGCAUUAUGUAGGUAGAAAAAAAUGCAAGCAAGCUGUUAAAGAUCUUGGAUCCCAUUAUAUAGUAUGUAUAGCUGAAAUCUGUAAUUCAAUCACUUUUUCUCUUUUACAACAGAGGAUUGAGCAUCA
B8: chr8:42175503:42175666:-|3pUTR|ENSG00000104368|msi1|FALSE|unique (ssRNA)
RNA: GGGAGUUCUACAGUCCGACGAUCAUGAAAGCAUGUCUCAAUAGUAAAAGAUAACAAGAUCUUUCAGGAAAGACGGAUUGCAUUAGAAAUAGACAGUAUAUUUAUAGUCACAAGAGCCCAGCAGGGCCUCAAAGUUGGGGCAGGCAACAGAGGAUUGAGCAUCA
B9: chr12:89642165:89642281:-|CDS|ENSG00000070961|unk|total|mutant (ssRNA)
RNA: GGGAGUUCUACAGUCCGACGAUCGCCAAAAACCUUUCUUCAAUCCGUAUGGGAAGCAUUACAAGAUGUCACUUUAAUUAUAUCCGAAAUUGCAGCCACCGUAUCAUUGGGCCUUUCUUUUUAUCAGCCUCCAGAAGGGGAUAACAACAGAGGAUUGAGCAUCA
B10: chr12:123662440:123662541:+|3pUTR|ENSG00000111358|unk|FALSE|unique (ssRNA)
RNA: GGGAGUUCUACAGUCCGACGAUCAAUGGAAAUCACAAUUUUAAGUCUAGGAAAUAAAGUAUUAUAUAUACUUUCAAACAAGCUAGCAAGGCUUUUAUUAUUACUUUUUUAUUUGAAAUAUCUUAUAUAUUUGGUUAGUUCUGUCAACAGAGGAUUGAGCAUCA
B11: chr6:145382534:145384023:-|three_prime_utr|ENSG00000112425|control|control|control (ssRNA)
RNA: GGGAGUUCUACAGUCCGACGAUCUCAACAUGAUUUAACAGAUCUAUAUGUUAAAGGAGAAAAAGAUAUGUGGAUGCUAUCAAUAGUAGCUGAAAAGCAUUUUCAGAAAUCUGUAAGUAGAGGAAAUGUAUUCAUAUGUUUCUACAACAGAGGAUUGAGCAUCA
B12: chr3:97755980:97756081:+|3pUTR|ENSG00000080224|unk|total|mutant (ssRNA)
RNA: GGGAGUUCUACAGUCCGACGAUCUAAUUAAAAAUCUCUUUCCUACCUUCCGUAAUUUGCCGGAUGAACUGUAUGCAUUCCGACCGAAAUUGCUUUUGUUAAAUUUACAUUUAAACACAUCUUCAUUCACUCCGAGAAGCCAUACAACAGAGGAUUGAGCAUCA
B13: chr3:62294137:62294238:+|3pUTR|ENSG00000144724|msi1|FALSE|unique (ssRNA)
RNA: GGGAGUUCUACAGUCCGACGAUCUGAGACCCUUUAGUUAUUCUCCAUUAAUGCUUCUUAGUUUGUAAUACCAUACCUCACAGUAGGUAGAAGAAUGAAAACUUCUGCAGGUGUGUAAUUUUGAAACUAGUCCUCUAAAAAUUCCAACAGAGGAUUGAGCAUCA
B14: chr8:74853834:74853946:+|3pUTR|ENSG00000137558|unk|FALSE|unique (ssRNA)
RNA: B6 RNA with C50U, C51A, C79U, C80A, C83U, C84A, C101U, C102A
B15: chr3:97755980:97756081:+|3pUTR|ENSG00000080224|unk|FALSE|unique (ssRNA)
RNA: B12 RNA with C49U, C50A, C59U, C60A, C79U, C80A, C83U, C84A, C131U, C132A
B16: chr8:42175503:42175666:-|3pUTR|ENSG00000104368|msi1|total|mutant (ssRNA)
RNA: B8 RNA with U41C, A42C, U83C, A84C, U89C, A90C, U104C, A105C
B17: ENSG00000070961:be:win_6001|3pUTR|ENSG00000070961|bound_else_gene|NA|bound_elsewhere_windowed (ssRNA)
RNA: GGGAGUUCUACAGUCCGACGAUCCAAGACAUGCUUAGUGUGUAUUUCUCUCUUUGAGACACUGUAAUUUCUACCAGAAAUUUCCAGAGCAUUAUGUAGGUAGAAAAAAAUGCAAGCAAGCUGUUAAAGAUCUUGGAUCCCAUUCAACAGAGGAUUGAGCAUCA
B18: chr19:42216679:42217007:-|CDS|ENSG00000160570|control|control|control (ssRNA)
RNA: GGGAGUUCUACAGUCCGACGAUCCUUUCUGCUGGAUGAGGCUCCUGGCGCCGCCGGAGGCUUAGCCCGGGCCCGCAGCGGCCUAGAGCUCCUGCUGGAGCUGGAGCGCCGCGGGCAGUGCGACGAGAGCAACCUGCGGCUGCUCAACAGAGGAUUGAGCAUCA
B19: chr1:111117940:111118053:-|3pUTR|ENSG00000156171|unk|total|mutant (ssRNA)
RNA: GGGAGUUCUACAGUCCGACGAUCAGGCUGACAGUAACACUGAUGAAUGCUGAUAAUCAGGAAACAUGAAAGAAGCCAUUUGACCGAUUAUUCUAAAGGAUAUCAUCAAGAAGACUAUUAAAAACACCUAUGCCUAUACUUUUUCAACAGAGGAUUGAGCAUCA
B20: chr8:76983344:76983445:-|CDS|ENSG00000164751|msi1|total|mutant (ssRNA)
RNA: GGGAGUUCUACAGUCCGACGAUCAGCCACCAGUGGCAAAGAAUGCGCUCUAUGUGGAGAGUGGCCCACCAUGCCUCACACCACCGGAUGUGAGCAUAUUUUCUGUUAUUUCUGUGCUAAGAGCCGUUUCUUAUUUGACGUGUACAACAGAGGAUUGAGCAUCA
B21: chr12:101746137:101746238:-|3pUTR|ENSG00000111670|msi1|total|mutant (ssRNA)
RNA: GGGAGUUCUACAGUCCGACGAUCGGUCCGUAAAUUAUUGCAGGCCACCUGUGUCUUUGUCAUACAUUCUUCUUGCUGUUGUUCCGUUUGUUUUUUUUCAAACAACCCUCUAAAAAUGUAAAAACCAUGUUCCGCUUGCAGCUGCAACAGAGGAUUGAGCAUCA
B22: ENSG00000070961:be:win_2001|CDS|ENSG00000070961|bound_else_gene|NA|bound_elsewhere_windowed (ssRNA)
RNA: GGGAGUUCUACAGUCCGACGAUCAAAUGAUAUUGUCACCGGCCUUACAUGCAUUGCUGUUGUGGGGAUUGAAGAUCCUGUGAGACCUGAGGUGCCAGAUGCAAUUAAAAAGUGUCAGAGGGCUGGAAUUACUGUGCGGAUGGUCAACAGAGGAUUGAGCAUCA

Molecular target: MSI1 full-length (mouse, UniProt Q61474 1-362)
Assay: nsRBNS (natural sequence RNA bind-n-seq); RBNS binding buffer (assumed for nsRBNS): 25 mM Tris pH 7.5, 150 mM KCl, 3 mM MgCl2, 0.01% Triton X-100, 500 ug/ml BSA, 20 U/ml SUPERase-In, 4 C; UNK is unkempt and MSI1 is Musashi-1; names of the RNAs are library labels; protein concentration not given here; high values mean tight binding

Chain of MSI1 full-length (Q61474 whole entry): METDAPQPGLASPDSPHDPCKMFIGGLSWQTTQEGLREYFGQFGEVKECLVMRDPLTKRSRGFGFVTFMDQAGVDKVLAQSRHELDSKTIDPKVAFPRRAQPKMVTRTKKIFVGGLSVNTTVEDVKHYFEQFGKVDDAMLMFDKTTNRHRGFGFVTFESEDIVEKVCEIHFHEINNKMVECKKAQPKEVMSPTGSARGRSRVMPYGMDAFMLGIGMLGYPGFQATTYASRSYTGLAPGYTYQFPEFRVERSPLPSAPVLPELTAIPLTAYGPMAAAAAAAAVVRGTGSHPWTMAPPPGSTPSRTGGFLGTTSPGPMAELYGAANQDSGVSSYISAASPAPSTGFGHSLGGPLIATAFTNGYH

| Binder | binding signal [enrichment R] |
| --- | --- |
| B1 | 0.384 |
| B2 | 0.211 |
| B3 | 0.864 |
| B4 | 1.27 |
| B5 | 0.957 |
| B6 | 1.6 |
| B7 | 37.4 |
| B8 | 41.9 |
| B9 | 0.453 |
| B10 | 12.8 |
| B11 | 1.04 |
| B12 | 1.21 |
| B13 | 8.1 |
| B14 | 47.1 |
| B15 | 19.4 |
| B16 | 0.44 |
| B17 | 0.464 |
| B18 | 0.233 |
| B19 | 0.337 |
| B20 | 0.344 |
| B21 | 0.343 |
| B22 | 0.416 |

From PMC12136788
